From PubChem BioAssay (EPA / NIEHS)
Several values for one entry are separate records, joined by “and”; a condition that tells them apart may be missing. Equal entries are not always repeated. Records with an inconclusive call do not appear. Where a structure was tested more than once in an assay, its records may differ in their call. Activity calls are given as the source filed them. Rule for the calls: active = hit-call score of the fitted dose curve at least 0.9, where 1 is the maximum; inconclusive = response in the unintended direction; inactive = score below 0.9.

These molecules were tested against human Opioid Receptor Mu (Opiate Mu), OPRM1 (gene 4988) (UniProt P35372) (assay: NVS_GPCR_hOpiate_mu: NovaScreen (NVS) G Protein-Coupled Receptor Assay for human Opioid Receptor Mu (Opiate Mu) (AID 2283290);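 note: hits lower bound tracer signal versus DMSO meaning displacement of the ligand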).
Experimental: NVS_GPCR_hOpiate_mu is a biochemical, single-readout assay that uses extracted gene-proteins from CHO in a cell-free assay. Measurements were taken 2.5 hours after chemical dosing in a 96-well plate.NVS_GPCR_hOpiate_mu is one of one assay component(s) measured or calculated from the NVS_GPCR_hOpiate_mu assay. It is designed to make measurements of radioligand binding, a form of binding reporter, as detected with scintillation counting signals by Filter-based radiodetection technology.Data from the assay component NVS_GPCR_hOpiate_mu was analyzed into 1 assay endpoint. This assay endpoint, NVS_GPCR_hOpiate_mu, was analyzed in the positive analysis fitting direction relative to DMSO as the negative control and baseline of activity. Using a type of binding reporter, loss-of-signal activity can be used to understand changes in the binding as they relate to the gene OPRM1. Furthermore, this assay endpoint can be referred to as a primary readout, because the performed assay has only produced 1 assay endpoint. To generalize the intended target to other relatable targets, this assay endpoint is annotated to the gpcr intended target family, where the subfamily is rhodopsin-like receptor.
Binding assays used specific radioligands (tritiated, iodinated) with non-radioactive competitive displacement ligands in agonist or antagonist protocols (as indicated) and various reference compounds and inhibitors to titrate specific binding to receptors and transporters. Most enzyme assays (CYPs, kinases, phosphatases, proteases, HDACs) used recombinant protein and specific substrates (fluorescence mostly, some colorimetric and radioactive) and inhibitors, followed by a biochemical separation of substrate and product. All assays for the biochemical HTS were initially run in duplicate at a single concentration (10 uM for CYP450 assays and 25 uM for all others). […] Each assay was run with positive and negative controls, and concurrent controls on every plate. The follow-up (secondary) screen tested active chemical-pairs in concentration series, as well as a few additional assays not tested in the primary screen, some selected negative inactives, and several cases re-run in the concentration series for confirmatory purposes.

human Opioid Receptor Mu (Opiate Mu), OPRM1 (gene 4988), sequence (P35372 whole entry, looked up): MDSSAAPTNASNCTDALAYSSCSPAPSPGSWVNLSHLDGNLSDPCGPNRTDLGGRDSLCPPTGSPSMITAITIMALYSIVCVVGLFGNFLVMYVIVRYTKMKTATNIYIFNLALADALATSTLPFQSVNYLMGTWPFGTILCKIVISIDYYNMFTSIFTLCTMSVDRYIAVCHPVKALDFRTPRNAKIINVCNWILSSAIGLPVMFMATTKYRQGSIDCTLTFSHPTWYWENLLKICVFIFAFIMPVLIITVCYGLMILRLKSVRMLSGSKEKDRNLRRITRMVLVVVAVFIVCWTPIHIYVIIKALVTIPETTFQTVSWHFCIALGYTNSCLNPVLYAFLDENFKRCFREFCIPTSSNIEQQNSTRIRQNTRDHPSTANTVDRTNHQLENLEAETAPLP

SMILES	AC50	outcome
CC(C)CCCCCCc1ccc(O)cc1	15.8 µM (active)	
C=CCOC(Cn1ccnc1)c1ccc(Cl)cc1Cl (stereo not given)	11.2 µM (active)	
CC(C)(c1ccc(O)cc1)c1ccc(O)cc1	15.3 µM (active) [middle of 4 runs]	inactive
S=C([S-])NCCNC(=S)[S-].[Mn+2]	3.16 µM (active)	
S=C(S)NCCNC(=S)S.[Mn+2].[S-]C([S-])=NCCN=C([S-])[S-].[Zn+2]	154 nM (active) and 3.46 µM (active) and 9.37 µM (active)	inactive
Oc1ccc(C(c2ccc(O)cc2)C(Cl)(Cl)Cl)cc1	3.58 µM (active)	
CCCCCOC(=O)COc1cc(N2C(=O)C3=C(CCCC3)C2=O)c(F)cc1Cl		inactive
CCC(C)OC(=O)N1CCCCC1CCO (stereo not given)		inactive
